{
  "source": "PubChem BioAssay (NCI)",
  "note": "About 83,000 compounds went through this panel and 20% of them were active in at least one assay; those are over-represented in the sample as a whole.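 Assay: single dose, 48 h. Readout: percent growth (0 = no net growth; negative = cell death). Active: <10.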 A number with no mark means an inactive call. Active and inactive are the calls of the source.",
  "data": [
    {"test_system": "HL-60(TB) leukemia", "assay": "NCI-60 one-dose screen, 48 h (100 = growth as untreated, 0 = no growth, -100 = all killed)", "settings": "10 µM unless noted", "values": [
      {"smiles": "C/C(=N\\N=C\\c1ccc(N(C)C)cc1)c1ccc2c(c1)Nc1ccccc1S2", "growth": "59.2%"},
      {"smiles": "O=C(Nc1cccc(C(F)(F)F)c1)c1cncc(C#Cc2cnc3cccnn23)c1", "growth": "29.9%"},
      {"smiles": "Oc1ccc(Cl)c(Nc2nc(SCCN3CCOCC3)nc3c2cnn3CC(Cl)c2ccc(Br)cc2)c1", "note": "(stereo not drawn)", "growth": "-36.2% (active)"},
      {"smiles": "O=C(Cn1c(/C=C/c2ccccc2)nc2ccccc2c1=O)Nc1ccccc1", "growth": "64.7%"},
      {"smiles": "O=C1Nc2cc(Cl)ccc2/C1=C/c1cccc(OCc2ccccn2)c1", "growth": "-9.79% (active)"},
      {"smiles": "Cn1cc(-c2cc3nc(-c4cn(C)c5ncccc45)cc(N)n3n2)c2cc(Cl)ccc21", "growth": "-66.6% (active)"},
      {"smiles": "Clc1ccc(-c2nc3ccc(-c4nnc(SCc5ccccc5)o4)cc3[nH]2)cc1", "growth": "51.8%"},
      {"smiles": "COc1ccc(-c2c(N)c(=O)n(C)c3ccccc23)cc1", "growth": "79.3%"},
      {"smiles": "C=CC[N+](C)(C)CCn1c2ccccc2c2nc3cc(C)c(C)cc3nc21", "growth": "97.7%"},
      {"smiles": "O=C(Cn1nc(-c2ccccc2)ccc1=O)N/N=C/c1ccc(N2CCOCC2)cc1", "growth": "96.3%"},
      {"smiles": "O=C1Nc2cc(-c3ccc(NS(=O)(=O)c4ccc([N+](=O)[O-])cc4)cc3)ccc2/C1=C/c1ccc[nH]1", "growth": "13.7%"},
      {"smiles": "Cc1ccc(/C=C/C(=O)c2ccc(NC(=O)CSc3nnc(-c4c[nH]c5ccccc45)n3-c3ccccc3)cc2)cc1", "growth": "75.5%"},
      {"smiles": "Cc1ccc2c(c1)nc(-c1ccccc1)n2CC(=O)N=Nc1c(O)[nH]c2ccc(Cl)cc12", "growth": "46.2%"}
    ]}
  ]
}
